Targets with a hit are over-represented here; the source holds about 7,900 in all. About 0.6% of all pairs of compound and target were hits. Unmarked numbers belong to inactive results.
Tests used:
Assay in all cases: log2 fold change, soluble protein after heating vs DMSO (PISA); higher = thermal stabilisation; K562 cells, 10 uM, 30 min; active = over 0.2 and 3.5 SD of the protein, either way, in both replicates (recomputed)
[1] = compound: NC(=O)Nc1cc(-c2cccc(F)c2)sc1C(=O)N[C@H]1CCCNC1
In short: (§1)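 Thermal stability values are relative to control samples and come from duplicates. They are expressed as log2 fold changes. For measurement, K562 cells (2×10^6 cells/mL) received 10 μM compound for 30 min, and aliquots were heated for 3 min over 48°C-58°C, pooled, and extracted at 4°C in PBS with 0.5% NP-40. Soluble protein, the supernatant after 21,000xg for 90 min, was quantified by TMTpro 16plex LC-MS/MS with equalised channel sums.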

[2] = compound: NC(=O)c1cnc(N[C@@H]2CCCC[C@@H]2N)nc1Nc1cccc(-n2nccn2)c1
In short: as §1

[3] = compound: NC1(c2ccc(-c3nc4ccn5c(=O)[nH]nc5c4cc3-c3ccccc3)cc2)CCC1
In short: as §1

[4] = compound: NCC(=O)Nc1ccc(-n2nc(C(F)(F)F)cc2-c2ccc3c(ccc4ccccc43)c2)cc1
In short: as §1

entinostat = compound: Nc1ccccc1NC(=O)c1ccc(CNC(=O)OCc2cccnc2)cc1 [entinostat]
In short: as §1

vorinostat = compound: O=C(CCCCCCC(=O)Nc1ccccc1)NO [vorinostat]
In short: as §1

citarinostat = compound: O=C(CCCCCCNC(=O)c1cnc(N(c2ccccc2)c2ccccc2Cl)nc1)NO [citarinostat]
In short: as §1

silmitasertib = compound: O=C(O)c1ccc2c(c1)nc(Nc1cccc(Cl)c1)c1ccncc12 [silmitasertib]
In short: as §1

[5] = compound: O=C1NC(=O)C(c2cnc3ccccn23)=C1c1cn2c3c(cc(F)cc13)CN(C(=O)N1CCCCC1)CC2
In short: as §1

[6] = compound: c1cc(OCCN2CCCCC2)cc(-c2n[nH]c3ccc(-c4nnc[nH]4)cc23)c1
In short: as §1

Chain of UniProt Q16842 (Q16842 whole entry, looked up): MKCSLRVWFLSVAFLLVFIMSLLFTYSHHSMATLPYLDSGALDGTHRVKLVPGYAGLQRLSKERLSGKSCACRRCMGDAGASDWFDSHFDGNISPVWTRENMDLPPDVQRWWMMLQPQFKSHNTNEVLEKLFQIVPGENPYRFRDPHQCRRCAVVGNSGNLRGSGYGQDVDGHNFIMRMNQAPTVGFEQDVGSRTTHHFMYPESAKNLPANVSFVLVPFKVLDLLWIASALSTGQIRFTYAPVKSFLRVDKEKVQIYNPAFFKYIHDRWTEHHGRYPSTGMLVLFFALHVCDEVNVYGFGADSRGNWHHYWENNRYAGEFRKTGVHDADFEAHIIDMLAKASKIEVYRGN
Chain of UniProt Q99805 (Q99805 whole entry, looked up): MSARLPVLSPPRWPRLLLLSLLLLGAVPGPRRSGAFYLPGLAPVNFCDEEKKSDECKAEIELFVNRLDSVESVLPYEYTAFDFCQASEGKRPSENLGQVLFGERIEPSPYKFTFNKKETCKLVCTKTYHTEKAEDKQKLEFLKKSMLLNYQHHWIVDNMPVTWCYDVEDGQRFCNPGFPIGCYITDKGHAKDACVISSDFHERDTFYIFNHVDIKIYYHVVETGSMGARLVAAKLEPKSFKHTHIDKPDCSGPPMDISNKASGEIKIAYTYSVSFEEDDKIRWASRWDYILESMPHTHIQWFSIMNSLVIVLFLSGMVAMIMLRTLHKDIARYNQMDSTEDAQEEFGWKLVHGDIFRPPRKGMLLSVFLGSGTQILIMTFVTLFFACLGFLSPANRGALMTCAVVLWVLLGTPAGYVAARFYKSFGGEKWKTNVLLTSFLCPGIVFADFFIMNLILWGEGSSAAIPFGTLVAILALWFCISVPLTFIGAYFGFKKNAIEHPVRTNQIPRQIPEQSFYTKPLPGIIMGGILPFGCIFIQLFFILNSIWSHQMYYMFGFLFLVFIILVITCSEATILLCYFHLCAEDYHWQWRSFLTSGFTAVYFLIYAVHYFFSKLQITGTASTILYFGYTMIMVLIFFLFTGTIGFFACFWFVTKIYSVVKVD
Chain of UniProt O14975 (O14975 whole entry, looked up): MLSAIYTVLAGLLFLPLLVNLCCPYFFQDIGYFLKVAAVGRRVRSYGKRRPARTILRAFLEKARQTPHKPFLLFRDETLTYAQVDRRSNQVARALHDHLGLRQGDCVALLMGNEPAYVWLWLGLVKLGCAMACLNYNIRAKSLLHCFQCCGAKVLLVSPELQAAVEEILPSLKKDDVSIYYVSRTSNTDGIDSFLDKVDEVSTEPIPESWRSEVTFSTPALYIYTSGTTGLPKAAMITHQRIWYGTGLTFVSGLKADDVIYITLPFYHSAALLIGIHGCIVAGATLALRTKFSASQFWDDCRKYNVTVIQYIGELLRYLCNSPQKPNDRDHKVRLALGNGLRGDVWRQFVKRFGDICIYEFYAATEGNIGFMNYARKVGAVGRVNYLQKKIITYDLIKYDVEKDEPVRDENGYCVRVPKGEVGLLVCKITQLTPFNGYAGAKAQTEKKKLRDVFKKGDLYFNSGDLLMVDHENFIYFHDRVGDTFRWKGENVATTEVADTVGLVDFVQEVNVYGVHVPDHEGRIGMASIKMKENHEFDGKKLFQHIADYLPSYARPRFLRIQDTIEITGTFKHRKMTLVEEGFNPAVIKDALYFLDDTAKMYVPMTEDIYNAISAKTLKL
Chain of UniProt Q9BUA3 (Q9BUA3 whole entry, looked up): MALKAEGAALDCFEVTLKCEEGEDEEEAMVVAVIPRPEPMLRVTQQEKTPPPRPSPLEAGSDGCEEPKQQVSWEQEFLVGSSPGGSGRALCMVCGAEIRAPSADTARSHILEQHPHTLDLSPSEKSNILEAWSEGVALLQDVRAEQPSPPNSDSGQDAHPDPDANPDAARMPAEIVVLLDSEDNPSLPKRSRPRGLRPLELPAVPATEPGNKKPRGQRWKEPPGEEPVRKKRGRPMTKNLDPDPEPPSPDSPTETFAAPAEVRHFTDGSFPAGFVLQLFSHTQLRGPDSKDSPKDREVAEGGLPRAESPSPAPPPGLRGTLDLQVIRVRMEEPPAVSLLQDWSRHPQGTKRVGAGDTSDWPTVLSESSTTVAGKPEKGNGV
Chain of UniProt Q9BTW9 (Q9BTW9 whole entry, looked up): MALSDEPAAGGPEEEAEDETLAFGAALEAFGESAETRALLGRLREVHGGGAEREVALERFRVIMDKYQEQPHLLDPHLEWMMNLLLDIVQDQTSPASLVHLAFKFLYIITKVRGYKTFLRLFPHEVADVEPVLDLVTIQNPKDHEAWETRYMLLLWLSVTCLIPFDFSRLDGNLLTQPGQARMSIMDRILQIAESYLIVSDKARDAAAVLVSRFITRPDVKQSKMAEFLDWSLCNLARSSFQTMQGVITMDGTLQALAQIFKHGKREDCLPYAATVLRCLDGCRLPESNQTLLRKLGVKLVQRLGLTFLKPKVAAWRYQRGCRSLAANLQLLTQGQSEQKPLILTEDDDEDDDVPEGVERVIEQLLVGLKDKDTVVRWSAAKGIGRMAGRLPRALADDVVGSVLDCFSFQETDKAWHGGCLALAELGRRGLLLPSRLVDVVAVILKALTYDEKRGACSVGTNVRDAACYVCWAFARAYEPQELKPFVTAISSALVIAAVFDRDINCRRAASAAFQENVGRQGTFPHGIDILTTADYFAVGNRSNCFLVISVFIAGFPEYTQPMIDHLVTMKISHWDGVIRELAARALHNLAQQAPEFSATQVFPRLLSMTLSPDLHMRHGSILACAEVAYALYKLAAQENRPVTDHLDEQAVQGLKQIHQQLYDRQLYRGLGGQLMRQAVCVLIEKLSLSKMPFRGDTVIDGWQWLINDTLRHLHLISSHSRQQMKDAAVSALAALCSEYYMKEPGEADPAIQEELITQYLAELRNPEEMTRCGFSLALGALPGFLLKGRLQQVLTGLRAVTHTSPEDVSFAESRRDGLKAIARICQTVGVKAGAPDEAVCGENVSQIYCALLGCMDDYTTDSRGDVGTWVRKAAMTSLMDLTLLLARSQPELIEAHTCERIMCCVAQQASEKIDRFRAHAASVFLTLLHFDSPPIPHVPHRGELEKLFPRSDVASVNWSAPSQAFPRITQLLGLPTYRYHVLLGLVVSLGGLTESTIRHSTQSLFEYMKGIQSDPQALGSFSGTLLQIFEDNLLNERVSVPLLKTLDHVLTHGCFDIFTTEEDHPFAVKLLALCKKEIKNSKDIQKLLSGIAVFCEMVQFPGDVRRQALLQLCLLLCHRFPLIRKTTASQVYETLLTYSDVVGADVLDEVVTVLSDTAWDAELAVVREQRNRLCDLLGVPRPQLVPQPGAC
Chain of UniProt P08579 (P08579 whole entry, looked up): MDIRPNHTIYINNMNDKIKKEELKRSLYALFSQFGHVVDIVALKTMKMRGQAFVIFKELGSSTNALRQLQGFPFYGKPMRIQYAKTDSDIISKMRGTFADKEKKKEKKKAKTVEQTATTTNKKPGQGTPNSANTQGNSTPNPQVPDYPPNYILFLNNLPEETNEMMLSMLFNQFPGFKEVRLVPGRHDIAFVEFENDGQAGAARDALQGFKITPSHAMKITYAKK
Chain of UniProt Q9H2G2 (Q9H2G2 whole entry, looked up): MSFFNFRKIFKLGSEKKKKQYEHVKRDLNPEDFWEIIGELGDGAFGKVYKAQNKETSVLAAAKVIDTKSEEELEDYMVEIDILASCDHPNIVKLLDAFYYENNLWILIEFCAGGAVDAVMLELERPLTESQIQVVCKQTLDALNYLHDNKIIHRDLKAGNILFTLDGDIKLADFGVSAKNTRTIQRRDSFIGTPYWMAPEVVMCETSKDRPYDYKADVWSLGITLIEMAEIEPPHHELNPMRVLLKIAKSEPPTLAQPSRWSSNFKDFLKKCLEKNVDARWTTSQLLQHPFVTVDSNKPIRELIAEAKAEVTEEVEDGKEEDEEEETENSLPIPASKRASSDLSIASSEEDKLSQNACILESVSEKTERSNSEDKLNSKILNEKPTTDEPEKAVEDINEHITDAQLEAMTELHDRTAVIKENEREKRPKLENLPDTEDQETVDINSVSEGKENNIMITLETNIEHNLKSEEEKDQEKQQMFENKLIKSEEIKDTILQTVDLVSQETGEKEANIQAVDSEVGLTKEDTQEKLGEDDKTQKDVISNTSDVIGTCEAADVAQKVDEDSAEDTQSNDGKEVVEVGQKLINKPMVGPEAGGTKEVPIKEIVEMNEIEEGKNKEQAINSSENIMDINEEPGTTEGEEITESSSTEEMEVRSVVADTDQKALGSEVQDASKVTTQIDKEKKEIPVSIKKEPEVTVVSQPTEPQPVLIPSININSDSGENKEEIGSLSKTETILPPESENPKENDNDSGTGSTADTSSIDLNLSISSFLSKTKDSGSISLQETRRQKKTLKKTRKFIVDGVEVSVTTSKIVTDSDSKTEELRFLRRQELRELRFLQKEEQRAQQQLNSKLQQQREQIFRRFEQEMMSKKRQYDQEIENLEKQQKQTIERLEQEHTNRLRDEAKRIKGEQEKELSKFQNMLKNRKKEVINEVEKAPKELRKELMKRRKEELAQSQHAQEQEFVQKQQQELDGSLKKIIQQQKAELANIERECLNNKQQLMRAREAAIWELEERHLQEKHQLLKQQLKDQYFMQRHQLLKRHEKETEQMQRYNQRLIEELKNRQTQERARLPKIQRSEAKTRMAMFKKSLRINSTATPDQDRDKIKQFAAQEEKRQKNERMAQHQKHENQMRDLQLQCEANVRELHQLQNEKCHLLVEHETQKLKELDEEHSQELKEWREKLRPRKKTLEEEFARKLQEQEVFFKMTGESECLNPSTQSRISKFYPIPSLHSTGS
Chain of UniProt P78382 (P78382 whole entry, looked up): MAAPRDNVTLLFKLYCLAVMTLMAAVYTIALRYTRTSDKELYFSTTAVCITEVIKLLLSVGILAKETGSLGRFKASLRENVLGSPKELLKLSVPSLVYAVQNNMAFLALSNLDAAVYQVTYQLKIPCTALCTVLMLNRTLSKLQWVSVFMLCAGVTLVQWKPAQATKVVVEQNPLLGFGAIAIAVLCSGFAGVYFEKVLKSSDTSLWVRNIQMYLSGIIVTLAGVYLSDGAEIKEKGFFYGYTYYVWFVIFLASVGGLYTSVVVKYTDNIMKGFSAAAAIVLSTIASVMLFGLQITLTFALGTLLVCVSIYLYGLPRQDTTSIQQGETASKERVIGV

Target	log2 fold change [1]	log2 fold change [2]	log2 fold change [3]	log2 fold change [4]	log2 fold change (entinostat)	log2 fold change (vorinostat)	log2 fold change (citarinostat)	log2 fold change (silmitasertib)	log2 fold change [5]	log2 fold change [6]
TBCD (UniProt Q9BTW9)	0.003	-0.057	-0.146	-0.03	0.03	-0.013	0.028	0.039	-0.001	-0.063
SRI (UniProt P30626)	-0.014	0.081	-0.04	0	0.058	-0.044	0.027	-0.004	-0.045	-0.038
SPTBN4 (UniProt Q9H254)	0	-0.09	-0.095	0.033	0.014	0.026	0.05	0.062	0.129	-0.013
SLC27A2 (UniProt O14975)	-0.068	-0.091	0.007	-0.047	-0.023	-0.053	0.059	0.083	0.247	-0.035
TERF2IP (UniProt Q9NYB0)	0.009	-0.132	0.007	-0.018	0.061	0.041	0.068	0.121	-0.051	-0.073
TM9SF2 (UniProt Q99805)	0.026	0.006	-0.138	-0.022	-0.006	0.006	-0.003	0.002	-0.057	-0.062
SLC38A2 (UniProt Q96QD8)	-0.023	-0.046	-0.037	-0.12	0.018	–	0.025	0.054	0.014	-0.088
SNRPB2 (UniProt P08579)	0.047	-0.012	0.03	0.038	-0.016	-0.027	0.023	0.051	0.046	-0.034
TARS2 (UniProt Q9BW92)	0.008	-0.018	-0.27 (active)	-0.031	0.011	-0.051	0.038	-0.005	-0.057	-0.008
SPINDOC (UniProt Q9BUA3)	0.09	0.003	0.014	-0.061	-0.188	-0.014	-0.106	-0.061	-0.102	0.053
SURF2 (UniProt Q15527)	0.019	0.076	0.033	0.088	-0.012	-0.009	0.06	0.079	-0.004	-0.018
TK1 (UniProt K7ERV3)	-0.127	-0.054	-0.005	0.022	-0.071	-0.003	–	-0.039	-0.116	–
SLC35A1 (UniProt P78382)	-0.05	-0.015	-0.069	0.1	-0.065	–	0.047	0.021	0.028	-0.106
ST3GAL2 (UniProt Q16842)	-0.066	0.101	-0.04	0.008	-0.028	-0.013	0.008	-0.003	-0.016	-0.05
STAT5A (UniProt P42229)	-0.115	-0.112	-0.112	-0.115	0.112	0.061	0.194	0.037	-0.029	0.061
SSR4 (UniProt P51571)	0.032	-0.013	-0.011	0.023	-0.011	0	0.019	-0.029	0.004	-0.056
SUMO1 (UniProt P63165)	-0.006	-0.116	0.071	-0.074	-0.01	-0.086	-0.063	-0.012	0.045	-0.087
SUCLA2 (UniProt Q9P2R7)	-0.021	-0.058	-0.128	-0.077	0.014	0.107	0.068	-0.039	-0.028	-0.046
SLIRP (UniProt Q9GZT3)	-0.121	-0.106	-0.041	-0.062	0.127	-0.055	0.023	-0.016	-0.129	-0.129
TIMM10 (UniProt P62072)	-0.004	0.042	-0.027	-0.077	0.058	-0.048	-0.012	0.009	-0.04	-0.043
SYNE2 isoform 2 (UniProt Q8WXH0)	-0.229	-0.172	0.087	-0.134	-0.125	0.072	0.053	-0.056	–	0.03
STK25 (UniProt O00506)	-0.029	-0.06	-0.136	-0.08	-0.016	0.042	-0.026	0.078	-0.064	-0.034
TJP1 (UniProt Q07157)	-0.043	-0.067	0.033	-0.071	0.044	0.049	0.041	-0.158	-0.056	-0.092
TACC2 (UniProt O95359)	-0.013	-0.027	-0.052	-0.187	0.035	-0.033	0.003	0.116	–	-0.073
SLK isoform 2 (UniProt Q9H2G2)	-0.314 (active)	-0.042	-0.058	-0.014	0.048	0.006	0.074	0.124	0.009	-0.044
SLC39A11 (UniProt Q8N1S5)	0	-0.027	-0.085	0.024	-0.016	-0.063	-0.059	0.078	–	-0.122
SRSF10 (UniProt O75494)	0.059	-0.096	0.444	0.063	-0.047	0.048	-0.153	0.103	0.304	-0.152
SNX15 (UniProt Q9NRS6)	0.106	-0.135	-0.048	-0.133	0.061	0.436 (active)	0.113	0.276	–	-0.073
TFR2 (UniProt Q9UP52)	-0.039	-0.004	-0.601 (active)	0.007	0.007	0.002	0.033	-0.001	-0.035	-0.067
TMBIM6 isoform 2 (UniProt P55061)	0.027	-0.119	0.189	-0.015	0.044	–	0.05	-0.206	-0.089	-0.067
